# Inconclusive results are not listed. Calls of active or inactive are those of the source. Unless noted, how the calls were made is not given here.
# Experiments:
# [1] = qHTS profiling of the MIPE4 collection as inhibitors of Plasmodium falciparum (3D7) proliferation (AID 743344);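 further: scaled between DMSO vehicle wells and 0.29 µM artemisinin as full inhibition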; conditions: P. falciparum 3D7 in erythrocytes, SYBR Green DNA fluorescence, 72 h; at 28.5 µM unless noted
# Method in brief: (§1)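 Erythrocytes infected with P. falciparum (0.3% parasitemia, 2.5% hematocrit) incubated with compounds 72 h at 37 C, 5% CO2. Lysis with saponin/Triton buffer containing SYBR Green I, overnight at room temperature in the dark; DNA fluorescence (485/535 nm) normalised to 0.29 uM artemisinin and DMSO.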
# [2] = qHTS profiling of the MIPE4 collection as inhibitors of Plasmodium falciparum (DD2) proliferation (AID 743345); conditions: P. falciparum Dd2 in erythrocytes, SYBR Green DNA, 72 h; at 28.5 µM unless noted
# Method in brief: as §1
# [3] = qHTS profiling of the MIPE4 collection as inhibitors of Plasmodium falciparum (DD2) proliferation (Rep 2) (AID 743346); conditions: P. falciparum Dd2 in erythrocytes, SYBR Green DNA, 72 h; at 28.5 µM unless noted
# Method in brief: as §1
# [4] = qHTS profiling of the MIPE4 collection as inhibitors of Plasmodium falciparum (HB3) proliferation (AID 743347);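 further: plate controls were DMSO vehicle wells for no effect and artemisinin wells for full effect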; conditions: P. falciparum HB3 in erythrocytes, SYBR Green DNA, 72 h; at 28.5 µM unless noted
# Method in brief: as §1
# [5] = High-throughput drug toxicity screening in the BPDCN cell line Gen2.2 (AID 1224824); conditions: Gen2.2 BPDCN cells; at 45.8 µM (top of the series) unless noted;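 further: cells exposed to compounds for 48 h before reading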
# Method in brief: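 Seed 500 exponentially growing Gen2.2 cells/well; add compounds by pin tool; incubate 48 h, 37 °C, 5% CO2; add CellTiter-Glo, 15 min RT; read luminescence. % activity vs DMSO (100%) and bortezomib (0%).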
# [6] = High-throughput drug toxicity screening in the BPDCN cell line Cal-1 (AID 1224825); conditions: Cal-1 BPDCN cell viability, qHTS; at 45.8 µM (top of the series) unless noted
# Method in brief: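 Exponentially growing Cal-1 cells, 500 per well in phenol red-free RPMI with 10% FBS, were exposed to compounds for 48 h at 37 °C, 5% CO2. Viability was read by CellTiter-Glo luminescence and normalised to DMSO (100%) and 9.2 uM bortezomib (0%).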
# [7] = qHTS assay for measurement of the activity of small molecule inhibitors on Zika virus induced Caspase-3 activity in human iPSC derived neural progenitor cells (hNPCs) (AID 1224857; active means well fitted curve in the direction sought with a large enough effect; an effect the other way counts as inactive or inconclusive; further: nearly all actives have a fitted effect of over 65% in size; further: potency means the concentration at half of the fitted maximal effect)
# Method in brief: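 Percent inhibition of virus-induced caspase-3/7 luminescence (Caspase-Glo), scaled between uninfected cells and Zika-infected cells. hNPCs received compound 1 hr before ZIKV at 2 FFU/cell, with 6 hours infection at 37 C.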
# [8] = qHTS assay for measurement of the activity of small molecule inhibitors on Zika virus induced Caspase-3 activity in human astrocytoma cells (AID 1224859; active means well fitted curve in the direction sought with a large enough effect; an effect the other way counts as inactive or inconclusive; further: potency means the concentration at half of the fitted maximal effect)
# Method in brief: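 Luminescent caspase-3/7 read-out (30 min reagent, room temperature) in human SNB-19 cells infected 6 h with ZIKV (2 FFU/cell) after 1 h compound pre-incubation; Data were normalised to uninfected and infected wells.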
# [9] = qHTS Screen of the MIPE 4.0 Collection Against Ewings Sarcoma (RDES) (AID 1259252; active means well fitted curve in the direction sought with a large enough effect; an effect the other way counts as inactive or inconclusive; further: nearly all actives have a fitted effect of over 35% in size; further: potency means the concentration at half of the fitted maximal effect)
# Method in brief: (§2)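 Measured: ATP luminescence (CellTiter-Glo) 10 min after reagent addition, following 48 h drug treatment. Relative luciferase units converted to percent activity, with no-cell wells as full and DMSO wells as zero inhibition.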
# [10] = qHTS Screen of the MIPE 4.0 Collection Against Ewings Sarcoma (EW8) (AID 1259255; active means well fitted curve in the direction sought with a large enough effect; an effect the other way counts as inactive or inconclusive; further: nearly all actives have a fitted effect of over 35% in size; further: potency means the concentration at half of the fitted maximal effect;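 on viability: 100% = DMSO-treated cells and 0% = medium-only wells without cells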)
# Method in brief: as §2
# [11] = qHTS Screen of the MIPE 4.0 Collection Against Ewings Sarcoma (TC32) (AID 1259256; active means well fitted curve in the direction sought with a large enough effect; an effect the other way counts as inactive or inconclusive; further: nearly all actives have a fitted effect of over 45% in size; further: potency means the concentration at half of the fitted maximal effect)
# Method in brief: as §2
# [12] = qHTS profiling for inhibitors of Plasmodium falciparum (DD2) proliferation (AID 743323); conditions: lower = more inhibition; at 28.7 µM (top of the series) unless noted
# Method in brief: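 1536-well qHTS; infected RBCs 0.3% parasitemia/2.5% Hct final; cpd 72 h 37 C 5% CO2; lysis buffer + SYBR Green I, o/n RT dark; FI 485/535; norm. to 0.29 uM artemisinin and DMSO, plate-stack corrected.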
# [13] = qHTS profiling for inhibitors of Plasmodium falciparum (HB3) proliferation (AID 743324; active means well fitted curve in the direction sought with a large enough effect; an effect the other way counts as inactive or inconclusive;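 further: 100% = DMSO vehicle wells and 0% = artemisinin-treated control wells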); conditions: Plasmodium falciparum HB3 blood-stage proliferation; at 28.7 µM (top of the series) unless noted
# Method in brief: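 P. falciparum HB3 grown in erythrocytes (0.3% parasitemia, 2.5% hematocrit final) with compound for 72 h at 37 C, 5% CO2. Parasite DNA detected by SYBR Green after saponin/triton lysis overnight; normalized to 0.29 uM artemisinin and DMSO.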
# [14] = qHTS Screen of the MIPE 4.0 Collection Against Ewings Sarcoma (TC71) (AID 1259253; active means well fitted curve in the direction sought with a large enough effect; an effect the other way counts as inactive or inconclusive; further: potency means the concentration at half of the fitted maximal effect; nearly all actives have a fitted effect of over 40% in size)
# Method in brief: as §2
SMILES,"parasite growth, % of DMSO control [1]","parasite growth remaining, % of DMSO control (lower = more inhibition) [2]","parasite growth, % of control (lower = inhibition) [3]","growth, % of control [4]","cell viability, % of control (lower = more cytotoxic) [5]",viability (% of control) [6],Potency [7],Potency [8],Potency [9],Potency [10],Potency [11],"activity, percent of control [12] [%]","remaining proliferation (% of control), lower = more inhibition [13] [%]",Potency [14]
CC(C)[C@H](O)C(=O)N[C@@H](C)C(=O)N[C@@H]1C(=O)N(C)CCc2ccccc21,13.3%,14.9%,26.2%,17.8%,95.1%,95.1%,inactive,inactive,16.6 µM (active),inactive,inactive,–,–,–
C[C@]12CC[C@@H]3c4ccc(O)cc4CC[C@H]3[C@H]1[C@@H](O)[C@@H](O)[C@H]2O,5.15%,9.25%,–,2.52%,218%,44.4%,inactive,inactive,20.9 µM (active),inactive,inactive,–,–,–
CN[C@H]1[C@@H](O[C@@H]2[C@H](O[C@@H]3[C@@H](O)[C@@H](O)[C@@H](N=C(N)N)[C@@H](O)[C@@H]3N=C(N)N)O[C@H](C)[C@@]2(O)C=O)O[C@@H](CO)[C@@H](O)[C@H]1O,99% [at 9.64 µM],94.4% [at 9.64 µM],87.4% [at 9.64 µM],89.1% [at 9.64 µM],122% [at 15.3 µM],118% [at 15.3 µM],inactive,inactive,inactive,inactive,inactive,–,–,–
CC1(C)OC2CC3C4CC(F)C5=CC(=O)C=CC5(C)C4C(O)CC3(C)[C@]2(C(=O)CO)O1 (some centres not stated),52.8%,89.8%,7.06%,47.9%,77.5%,52%,inactive,inactive,inactive,inactive,–,–,–,–
Cc1csc(-c2nnc(Nc3ccc(Oc4ncccc4-c4ccnc(N)n4)cc3)c3ccccc23)c1,38.3%,81.1%,47.8%,26.8%,24.7%,13.3%,inactive,inactive,0.0296 µM (active),0.0059 µM (active),–,85.6,51.2,–
C=CC[N+]1([C@H]2C[C@H]3[C@@H]4CC[C@H]5C[C@H](O)[C@@H](N6CCOCC6)C[C@]5(C)[C@@H]4CC[C@]3(C)[C@H]2OC(C)=O)CCCC1,31.1%,–,21.1%,40.8%,168%,116%,inactive,inactive,inactive,inactive,inactive,–,–,–
CCC[C@@H](NC(=O)[C@@H]1[C@H]2CCC[C@@H]2CN1C(=O)[C@@H](NC(=O)[C@@H](NC(=O)c1cnccn1)C1CCCCC1)C(C)(C)C)C(=O)C(=O)NC1CC1,9.1%,61.2%,19.9%,10.3%,48.1%,63.1%,inactive,inactive,inactive,16.6 µM (active),–,–,–,–
Cc1cc(OCCCS(C)(=O)=O)cc(C)c1-c1cccc(COc2ccc3c(c2)OC[C@H]3CC(=O)O)c1,52.2%,34.3%,–,90.9%,168%,91.1%,inactive,inactive,inactive,20.9 µM (active),inactive,–,–,–
COc1ccc(C=CC(=O)Nc2ccccc2C(=O)O)cc1OC,24.6%,90.5%,48.9%,32%,188%,104%,2.64 µM (active),2.64 µM (active),inactive,inactive,inactive,–,–,–
O=C(Nc1ccccc1)Nc1ccc(-c2ccc(C(=O)[C@H]3CCC[C@H]3C(=O)O)cc2)cc1,29%,78.7%,32%,51.7%,28.8%,107%,inactive,inactive,14.8 µM (active),–,18.7 µM (active),–,–,–
CCN(CCO)CCCOc1ccc2c(Nc3cc(CC(=O)Nc4cccc(F)c4)[nH]n3)ncnc2c1,9.18%,11.6%,17.8%,6.77%,90.4%,15.3%,inactive,inactive,–,0.0833 µM (active),0.059 µM (active),–,–,0.166 µM (active)
OC[C@H]1O[C@@H](OCCc2ccc(O)cc2)[C@H](O)[C@@H](O)[C@H]1O,97.9%,103%,131%,104%,106%,96.6%,inactive,inactive,23.5 µM (active),–,–,–,–,–
CC(C)(CO)[C@@H](O)C(=O)NCCC(=O)O,92.1%,101%,114%,102%,85%,107%,inactive,inactive,20.9 µM (active),–,–,–,–,–
Oc1ccc(C=Cc2cc(O)cc(O)c2)cc1,49.1%,96.9%,40.6%,13%,240%,39.4%,11.8 µM (active),6.62 µM (active),18.7 µM (active),–,18.7 µM (active),–,–,–
O=C(NC[C@H](O)CO)c1ccncc1Nc1ccc(I)cc1F,60.9%,101%,56.7%,54.8%,5.6%,12.1%,inactive,inactive,18.7 µM (active),–,–,–,–,–
CC1CNc2c(cccc2S(=O)(=O)N[C@@H](CCCN=C(N)N)C(=O)N2CC[C@@H](C)C[C@@H]2C(=O)O)C1 (some centres not stated),82.3%,–,101%,86.9%,225%,6.64%,inactive,inactive,9.35 µM (active),–,14.8 µM (active),–,–,–
c1ccc(CNc2nc(N3CCOc4ccccc43)nc3c2CCCC3)cc1,10.7%,70.4%,21.3%,8.4%,233%,95.6%,inactive,inactive,inactive,–,inactive,–,–,–
